Test results published in PubChem BioAssay (NCI).
Compounds without any hit were thinned out: in the full panel of roughly 83,000, 20% have a hit.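 Note: values are percent growth. 100 is the growth of untreated cells, values between 100 and 0 indicate rising inhibition; between -100 and 0 indicates cell death.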 Calls of active or inactive are those of the source. Rule for the calls: active = growth percent below 10; inactive = the rest.

Assays:
Assay in all cases: NCI-60 one-dose screen, 48 h (100 = growth as untreated, 0 = no growth, -100 = all killed)
Conditions in all cases: 10 µM unless noted
EKVX NSCLC = tested on: EKVX NSCLC
SN12C renal = tested on: SN12C renal
UO-31 renal = tested on: UO-31 renal
ACHN renal = tested on: ACHN renal
CAKI-1 renal = tested on: CAKI-1 renal
A498 renal = tested on: A498 renal
CCRF-CEM leukemia = tested on: CCRF-CEM leukemia
MOLT-4 leukemia = tested on: MOLT-4 leukemia
SR leukemia = tested on: SR leukemia
OVCAR-8 ovarian = tested on: OVCAR-8 ovarian
OVCAR-5 ovarian = tested on: OVCAR-5 ovarian
OVCAR-4 ovarian = tested on: OVCAR-4 ovarian
SK-OV-3 ovarian = tested on: SK-OV-3 ovarian
IGROV1 ovarian = tested on: IGROV1 ovarian
HS 578T breast = tested on: HS 578T breast
NCI/ADR-RES ovarian = tested on: NCI/ADR-RES ovarian
T-47D breast = tested on: T-47D breast
OVCAR-3 ovarian = tested on: OVCAR-3 ovarian
RPMI-8226 leukemia = tested on: RPMI-8226 leukemia

Measured: growth

O=C1c2c(c3c4cc(Br)ccc4[nH]c3c3ccc4ccccc4c23)C(=O)N1CCO
active: SR leukemia -6.75%
inactive: EKVX NSCLC 100% | SN12C renal 89.5% | UO-31 renal 78% | ACHN renal 73.7% | CAKI-1 renal 69.6% | A498 renal 90.6% | CCRF-CEM leukemia 64.6% | MOLT-4 leukemia 70.5% | OVCAR-8 ovarian 85.2% | OVCAR-5 ovarian 108% | OVCAR-4 ovarian 104% | SK-OV-3 ovarian 89.3% | IGROV1 ovarian 73.9% | HS 578T breast 103% | NCI/ADR-RES ovarian 90.5% | T-47D breast 51.5%

CCCC(=O)NC(c1cccnc1)c1cc(C)c2cccnc2c1O (centres undefined)
active: OVCAR-3 ovarian -0.275%
inactive: EKVX NSCLC 31.5% | SN12C renal 45.7% | UO-31 renal 26.6% | ACHN renal 20.2% | CAKI-1 renal 28% | A498 renal 63.1% | CCRF-CEM leukemia 20.7% | MOLT-4 leukemia 18.8% | SR leukemia 22.3% | OVCAR-8 ovarian 14% | OVCAR-5 ovarian 53.6% | OVCAR-4 ovarian 29.7% | SK-OV-3 ovarian 43.4% | IGROV1 ovarian 30.6% | HS 578T breast 71.8% | NCI/ADR-RES ovarian 23.7% | T-47D breast 29.7%

CS(=O)(=O)c1ccc(-c2nc3ccccn3c2/C=N/Nc2nc(-c3ccc(Cl)cc3)cs2)cc1
inactive: EKVX NSCLC 96.8% | SN12C renal 102% | UO-31 renal 76.2% | ACHN renal 101% | CAKI-1 renal 91.8% | CCRF-CEM leukemia 85.6% | MOLT-4 leukemia 82% | SR leukemia 95.1% | RPMI-8226 leukemia 82.2% | OVCAR-8 ovarian 98% | OVCAR-5 ovarian 104% | OVCAR-4 ovarian 105% | SK-OV-3 ovarian 140% | IGROV1 ovarian 115% | OVCAR-3 ovarian 124% | HS 578T breast 107% | NCI/ADR-RES ovarian 104% | T-47D breast 78%

Clc1ccc2c(NCCCn3ccnc3)c3oc4ccc(Cl)cc4c3nc2c1
inactive: EKVX NSCLC 46.7% | SN12C renal 79.3% | UO-31 renal 44% | ACHN renal 44.4% | CAKI-1 renal 60.5% | A498 renal 45.9% | CCRF-CEM leukemia 57.2% | MOLT-4 leukemia 77% | OVCAR-8 ovarian 71.9% | OVCAR-5 ovarian 86.7% | OVCAR-4 ovarian 95.7% | IGROV1 ovarian 58.9% | OVCAR-3 ovarian 98.8% | HS 578T breast 91.1% | NCI/ADR-RES ovarian 74.1% | T-47D breast 78.2%
active: SR leukemia -11.2%

O=C(N/N=C/c1ccc(Cl)s1)c1[nH]c2ccc(Br)cc2c1-c1ccccc1
active: SR leukemia 9.05% | RPMI-8226 leukemia 5.6% | OVCAR-8 ovarian 2.09%
inactive: EKVX NSCLC 41.7% | SN12C renal 50.4% | UO-31 renal 46.2% | ACHN renal 25.3% | CAKI-1 renal 23.8% | CCRF-CEM leukemia 10.9% | MOLT-4 leukemia 14.1% | OVCAR-5 ovarian 52.9% | OVCAR-4 ovarian 69.5% | SK-OV-3 ovarian 29.6% | IGROV1 ovarian 19.5% | HS 578T breast 27% | NCI/ADR-RES ovarian 17.2% | T-47D breast 64.7%

CC(=O)Oc1ccccc1C(=O)Nc1ccc(C(=O)/C=C/c2ccncc2)cc1
active: ACHN renal 0.759% | SR leukemia -15.2%
inactive: EKVX NSCLC 71.7% | SN12C renal 33.5% | UO-31 renal 44.4% | CAKI-1 renal 62.6% | CCRF-CEM leukemia 10.2% | MOLT-4 leukemia 23.1% | OVCAR-8 ovarian 82.4% | OVCAR-5 ovarian 64.4% | OVCAR-4 ovarian 87.5% | SK-OV-3 ovarian 111% | IGROV1 ovarian 10.3% | HS 578T breast 69.5% | NCI/ADR-RES ovarian 91.8% | T-47D breast 53.4%

COc1cc(-c2ccc3ncnc(NC(C)c4ccccc4)c3c2)cnc1OC (centres undefined)
inactive: EKVX NSCLC 19.5% | SN12C renal 39.1% | UO-31 renal 19.1% | ACHN renal 21% | CAKI-1 renal 16.4% | CCRF-CEM leukemia 56.3% | MOLT-4 leukemia 45.1% | SR leukemia 43.7% | RPMI-8226 leukemia 26.5% | OVCAR-8 ovarian 55.2% | OVCAR-5 ovarian 42.8% | OVCAR-4 ovarian 49% | SK-OV-3 ovarian 40.4% | OVCAR-3 ovarian 25.2% | HS 578T breast 21.1% | NCI/ADR-RES ovarian 58.8%
active: IGROV1 ovarian -23.2% | T-47D breast 1.57%

CN(C)CCCNc1c2ccc(Cl)cc2nc2c1oc1ccc(Cl)cc12
active: SN12C renal -74.4% | ACHN renal -96.8% | CAKI-1 renal -85% | CCRF-CEM leukemia 2.17% | MOLT-4 leukemia -4.89% | SR leukemia -12.3% | OVCAR-8 ovarian -78.6% | OVCAR-5 ovarian -7.04% | OVCAR-4 ovarian 0.544% | IGROV1 ovarian -64.3% | OVCAR-3 ovarian -52.6% | NCI/ADR-RES ovarian 2.92%
inactive: EKVX NSCLC 44.4% | UO-31 renal 45.2% | A498 renal 37.9% | SK-OV-3 ovarian 60.5% | HS 578T breast 60.9% | T-47D breast 84.4%

COc1ccc(-c2nc3ccc(-c4nnc(SCC(=O)Nc5ccc(C(C)=O)cc5)o4)cc3[nH]2)cc1
inactive: EKVX NSCLC 99.2% | SN12C renal 113% | UO-31 renal 94.1% | ACHN renal 102% | CAKI-1 renal 101% | CCRF-CEM leukemia 100% | MOLT-4 leukemia 87.8% | SR leukemia 89.5% | OVCAR-8 ovarian 108% | OVCAR-5 ovarian 107% | OVCAR-4 ovarian 109% | SK-OV-3 ovarian 118% | IGROV1 ovarian 107% | HS 578T breast 96.8% | NCI/ADR-RES ovarian 118% | T-47D breast 105%

COc1cc2nc(-c3ccc(Cl)cc3)cc(OCCCNCC3CCCO3)c2cc1OC (centres undefined)
active: RPMI-8226 leukemia 8.63%
inactive: EKVX NSCLC 67.1% | SN12C renal 47.3% | UO-31 renal 57.3% | ACHN renal 46.6% | CAKI-1 renal 17.3% | CCRF-CEM leukemia 49.1% | MOLT-4 leukemia 40.6% | SR leukemia 19.5% | OVCAR-8 ovarian 42.2% | OVCAR-5 ovarian 50.1% | OVCAR-4 ovarian 79.4% | SK-OV-3 ovarian 88.4% | IGROV1 ovarian 33.7% | HS 578T breast 76.6% | NCI/ADR-RES ovarian 46.8% | T-47D breast 77.1%

N#Cc1nc(-c2ccccc2)oc1N1CC[C@@H](CO)C1
inactive: EKVX NSCLC 98.5% | SN12C renal 98.1% | UO-31 renal 86.3% | ACHN renal 95.9% | CAKI-1 renal 91.5% | CCRF-CEM leukemia 93.6% | MOLT-4 leukemia 101% | SR leukemia 84.6% | OVCAR-8 ovarian 100% | OVCAR-5 ovarian 108% | OVCAR-4 ovarian 101% | SK-OV-3 ovarian 116% | IGROV1 ovarian 94.5% | HS 578T breast 111% | NCI/ADR-RES ovarian 102% | T-47D breast 98.1%

CCN1CCN(S(=O)(=O)c2oc(-c3ccc(Cl)cc3)nc2C#N)CC1
active: ACHN renal -86.6% | CCRF-CEM leukemia 2.3% | MOLT-4 leukemia 0.374% | IGROV1 ovarian 7.89% | T-47D breast 7.45%
inactive: EKVX NSCLC 95.6% | SN12C renal 78.7% | UO-31 renal 33.2% | CAKI-1 renal 65% | RPMI-8226 leukemia 29% | OVCAR-8 ovarian 85% | OVCAR-5 ovarian 94.8% | OVCAR-4 ovarian 105% | OVCAR-3 ovarian 41.8% | HS 578T breast 105% | NCI/ADR-RES ovarian 96%

Fc1ccc(-c2cc3nc(C(Cl)Cl)nc(-c4ccccc4)n3n2)cc1
inactive: SN12C renal 52% | CCRF-CEM leukemia 55.7% | MOLT-4 leukemia 23.6% | IGROV1 ovarian 46.5% | NCI/ADR-RES ovarian 10.6% | T-47D breast 22.1%
active: EKVX NSCLC 1.49% | UO-31 renal 3.9% | ACHN renal -27.2% | CAKI-1 renal -17.5% | SR leukemia 3.78% | RPMI-8226 leukemia -16.1% | OVCAR-8 ovarian 8.61% | OVCAR-5 ovarian -20.3% | OVCAR-4 ovarian -16.9% | SK-OV-3 ovarian -18.6% | HS 578T breast -18%

O=C(N/N=C/c1ccc([N+](=O)[O-])s1)c1[nH]c2ccc(Br)cc2c1-c1ccccc1
active: EKVX NSCLC 9.91% | MOLT-4 leukemia 9.21% | SR leukemia 7.33% | RPMI-8226 leukemia 0.935% | OVCAR-8 ovarian -8.62%
inactive: SN12C renal 17.5% | UO-31 renal 46.6% | ACHN renal 12.7% | CAKI-1 renal 23.6% | CCRF-CEM leukemia 16.1% | OVCAR-5 ovarian 27.9% | OVCAR-4 ovarian 55.9% | SK-OV-3 ovarian 45.8% | IGROV1 ovarian 24.4% | OVCAR-3 ovarian 24.1% | HS 578T breast 11.6% | NCI/ADR-RES ovarian 17.3% | T-47D breast 59.7%

Clc1ccc2oc3c(NCCCN4CCOCC4)c4ccccc4nc3c2c1
inactive: EKVX NSCLC 37.9% | SN12C renal 19.6% | UO-31 renal 24.2% | ACHN renal 13.4% | CAKI-1 renal 12.8% | CCRF-CEM leukemia 27.6% | RPMI-8226 leukemia 11.4% | OVCAR-8 ovarian 23.3% | OVCAR-5 ovarian 30% | OVCAR-4 ovarian 36.9% | SK-OV-3 ovarian 57.8% | IGROV1 ovarian 16.9% | OVCAR-3 ovarian 64.5% | HS 578T breast 37.8% | NCI/ADR-RES ovarian 29.2% | T-47D breast 51.7%
active: MOLT-4 leukemia 4.08% | SR leukemia 1.91%

O=C(c1ccc(O)cc1)C1[C@H](c2ccc(Cl)cc2)[C@@H](c2ccccc2)NC12C(=O)Nc1ccc(Cl)cc12 (some centres undefined)
inactive: EKVX NSCLC 48.1% | UO-31 renal 35.4% | ACHN renal 16.8% | CAKI-1 renal 29.5% | A498 renal 50.8% | CCRF-CEM leukemia 40.4% | MOLT-4 leukemia 10.3% | RPMI-8226 leukemia 26.4% | OVCAR-8 ovarian 47.7% | OVCAR-5 ovarian 68.8% | OVCAR-4 ovarian 47.1% | IGROV1 ovarian 38.9% | HS 578T breast 60.5% | NCI/ADR-RES ovarian 36.2% | T-47D breast 31.4%
active: SN12C renal -1.78% | SR leukemia 9.52%

CCOC(=O)c1c(Nc2ccccc2)nn2c(N)c(C#N)c(-c3ccc(Cl)cc3)nc12
inactive: EKVX NSCLC 68.9% | SN12C renal 53.1% | UO-31 renal 93.8% | ACHN renal 42.1% | CAKI-1 renal 31.5% | A498 renal 63.3% | CCRF-CEM leukemia 83% | MOLT-4 leukemia 87.5% | SR leukemia 86.9% | OVCAR-8 ovarian 42.5% | OVCAR-5 ovarian 78.5% | OVCAR-4 ovarian 44.1% | SK-OV-3 ovarian 59.4% | IGROV1 ovarian 70.5% | OVCAR-3 ovarian 81.8% | HS 578T breast 33.8% | NCI/ADR-RES ovarian 71% | T-47D breast 68.5%

c1ccc(CNc2ncnc3ccc(-c4cnc5[nH]ncc5c4)cc23)cc1
inactive: EKVX NSCLC 46.6% | SN12C renal 56.6% | UO-31 renal 35% | ACHN renal 34.5% | CAKI-1 renal 36.3% | CCRF-CEM leukemia 73.1% | MOLT-4 leukemia 34.6% | RPMI-8226 leukemia 60.8% | OVCAR-8 ovarian 71.2% | OVCAR-5 ovarian 61.8% | OVCAR-4 ovarian 79.4% | OVCAR-3 ovarian 67.1% | HS 578T breast 45% | NCI/ADR-RES ovarian 81.9% | T-47D breast 18.5%
active: A498 renal -8.94% | IGROV1 ovarian 9.48%
